Laboratory results as given in PubChem BioAssay (NCATS).
Inconclusive results are not listed. A call without a number means that no potency is given here. Calls of active or inactive are those of the source. Calls follow the shape of the dose curve; as a rule, active = well fitted inhibition curve with a large enough effect; inconclusive = small, poorly fitted or top-dose-only effect; inactive = flat fitted curve, though single readings scatter.

Biological target: Calcium and integrin-binding protein 1 (Homo sapiens) (UniProt Q99828)
Sequence (Q99828 whole entry, looked up): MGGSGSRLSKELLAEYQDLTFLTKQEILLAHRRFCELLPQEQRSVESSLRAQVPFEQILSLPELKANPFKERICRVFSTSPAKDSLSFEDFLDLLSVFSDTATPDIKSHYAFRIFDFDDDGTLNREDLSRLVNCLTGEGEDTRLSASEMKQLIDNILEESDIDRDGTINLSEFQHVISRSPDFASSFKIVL
Experiment: Primary qHTS for Identification of Calcium Integrin Binding Protein 1 (CIB1) Competitor (AID 1508620);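 also: GST tagged CIB1 binding a fluorescein labelled alphaIIb integrin peptide tracer; top concentration of the series differs between compounds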
Settings: CIB1-GST / FITC-alphaIIb peptide fluorescence polarization; series mostly up to 114 µM
In short: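 CIB1-GST (1 uM final) and compound incubated 15 min at room temperature before adding FITC-alphaIIb peptide tracer (100 nM final). Competition for binding read by fluorescence polarization (ex 480, em 540) after another 15 min at room temperature.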

Q: Cc1ccc(CNc2nc(-c3ccccc3C(F)(F)F)nc3ccccc23)cc1 was tested. Which Potency did it give?
A: inactive

Q: Cn1c2ccsc2c2ncn(Cc3ccccc3F)c(=O)c21 was tested. Which Potency did it give?
A: inactive

Q: How did the Potency turn out when O=c1[nH]c2ccc(S(=O)(=O)N3CCN(S(=O)(=O)c4c(F)cccc4F)CC3)cc2[nH]c1=O was run?
A: inactive

Q: How did the Potency turn out when Cc1ccc(NS(=O)(=O)c2ccc3c(c2)CCC(=O)N3)cc1F was run?
A: inactive

Q: With O=C(Nc1ccc(Cl)c(Cl)c1)Nc1ccc(-c2ccncc2)s1 as the compound, how does the Potency read?
A: inactive

Q: Which Potency does the source give for N#Cc1nc(Nc2ccc3ccccc3c2)nc(NC2CCCC2)n1 here?
A: inactive

Q: With O=C(c1ccco1)N1CCN(c2nc(-c3ccc(Br)cc3)cs2)CC1 as the compound, how does the Potency read?
A: inactive

Q: How did the Potency turn out when Cc1ccc(NS(=O)(=O)c2cccc(F)c2)cc1C was run?
A: inactive

Q: For Cc1ccnc(NC(=S)N2CCN(c3cc(Cl)cc(Cl)c3)CC2)c1, which Potency is on record?
A: inactive

Q: How did the Potency turn out when O=C1c2ccccc2C(=O)N1c1cccc(O)c1 was run?
A: inactive

Q: With Cc1ccnc(NC(=S)N2CCc3cccc(C(F)(F)F)c3C2)c1 as the compound, how does the Potency read?
A: inactive

Q: Cc1ccc2nc3sc(C(=O)NC4CCCC4)cc3cc2c1 was tested. Which Potency did it give?
A: inactive

Q: With CC(=O)c1ccc(N2CCN(S(=O)(=O)c3ccc4c(c3)CCCC(=O)N4)CC2)cc1 as the compound, how does the Potency read?
A: inactive

Q: Cc1ccc(NC(=O)CN2C(=O)N/C(=C\c3cccn3-c3ccc(C(=O)NC#N)cc3)C2=O)cc1 was tested. Which Potency did it give?
A: inactive

Q: How did the Potency turn out when Nc1ncc(-c2cccc(-c3nn4c(=O)cc(N5CCNCC5)nc4s3)c2)cn1 was run?
A: inactive

Q: With COc1cc(CNc2ncnc3ccc(-c4c(C)noc4C)cc23)cc(OC)c1OC as the compound, how does the Potency read?
A: inactive

Q: For Cn1nnnc1Sc1ncnc2scc(-c3cccc(Br)c3)c12, which Potency is on record?
A: inactive

Q: Which Potency does the source give for O=C1c2ccccc2C(=O)N1c1cncc2ccccc12 here?
A: inactive

Q: For CN1CCN(c2cccc(Nc3nn4c(=O)c5ccccc5nc4s3)c2)CC1, which Potency is on record?
A: inactive

Q: Which Potency does the source give for N#Cc1ccc(-c2ccc(C3Nc4ccccc4C(=O)N3O)o2)cc1 (centres undefined) here?
A: inactive

Q: O=[S+]([O-])(Nc1ccccc1F)c1cccc(NC/C=C/c2ccccc2)c1 was tested. Which Potency did it give?
A: inactive

Q: Which Potency does the source give for CCCCN(C)C(=O)Cn1nc(-c2ccc(F)cc2)ccc1=O here?
A: inactive

Q: With O=C(O)c1ccc(O)c2ncc(N3CCCCC3)cc12 as the compound, how does the Potency read?
A: inactive

Q: Which Potency does the source give for FC(F)(F)c1cc(N2CCN(C(=S)Nc3cc(Cl)ccn3)CC2)cc(C(F)(F)F)c1 here?
A: inactive

Q: Which Potency does the source give for CCOC(=O)c1ccc2c(c1)c(C(C)=O)c(C)n2-c1ccc(OC)cc1 here?
A: inactive

Q: How did the Potency turn out when Cc1cc2c(s1)c(C=O)c(C(=O)NCc1ccccc1F)n2C was run?
A: inactive

Q: Which Potency does the source give for Cc1cc(C)nc(NC(=S)N2CCN(c3ccc(F)c(F)c3)CC2)c1 here?
A: inactive

Q: Which Potency does the source give for O=C(Cc1ccc(Cl)c(Cl)c1)Nc1ccc(S(=O)(=O)NCc2ccco2)cc1 here?
A: inactive

Q: With COc1ccc(C2Nc3ccccc3C(=O)N2Cc2ccco2)cc1COc1ccccc1C (centres undefined) as the compound, how does the Potency read?
A: inactive

Q: For O=C(Nc1ccc(Oc2ccccc2)cc1)Nc1nnc(-c2ccncc2)s1, which Potency is on record?
A: inactive

Q: With O=C(Nc1nnc(-c2ccncc2)s1)NC12CC3CC(CC(C3)C1)C2 as the compound, how does the Potency read?
A: inactive

Q: For COc1cccc(C2c3c(ncn(-c4ccccc4C)c3=N)Oc3ccc4ccccc4c32)c1 (centres undefined), which Potency is on record?
A: inactive

Q: For CC(=O)c1ccc(-c2csc(N3CCC(C(N)=O)CC3)n2)cc1, which Potency is on record?
A: inactive

Q: Which Potency does the source give for O=C(NCc1ccc(F)cc1)n1c(-c2ccccc2)c(P(=S)(c2ccccc2)c2ccccc2)c2ccccc21 here?
A: inactive

Q: Cc1cc(NS(=O)(=O)c2cc3c(cc2N[C@@H](C)CO)NC(=O)CC3)ccc1F was tested. Which Potency did it give?
A: inactive

Q: For Cc1ccc(NS(=O)(=O)c2cccc(Cl)c2)cc1C, which Potency is on record?
A: inactive

Q: O=c1c2ccccc2nc2sc(Nc3ccc4c(c3)OCO4)nn12 was tested. Which Potency did it give?
A: inactive

Q: For Fc1cccc(CNc2ncnc3ccc(-c4ccoc4)cc23)c1, which Potency is on record?
A: inactive

Q: With CCCCNC(=O)c1ccc2c(c1)ncn2-c1cccc(C)c1 as the compound, how does the Potency read?
A: inactive
